# Measured values reported in PubChem BioAssay (EPA / NIEHS).
# Values joined by “and” are separate entries in the source; they are usually repeats but may differ in a detail not shown here. Equal entries are not always repeated. Active and inactive are the calls of the source. Rule for the calls, unless noted: active = hit-call score of the fitted dose curve at least 0.9, where 1 is the maximum; inactive = score below 0.9.
# Test system: SERPINA7 (gene 6906)
# Experiment: CCTE_GLTED_hTBG: CCTE's human Thyroxine-binding Globulin (TBG) Inhibition Assay, Great Lakes Toxicology and Ecology Division (GLTED) Lab (AID 2284343; active = hit-call score of the fitted dose curve at least 0.9, where 1 is the maximum;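 note: active chemicals lower fluorescence versus DMSO baseline by displacing probe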)
# Procedure, shortened: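 Measures how far test chemicals displace ANSA bound to purified human TBG. The read-out is fluorescence at 380 nm excitation and 475 nm emission, taken after 2 h of incubation.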
row,SMILES,AC50
1,O=S1(=O)OC(c2cc(Br)c(O)c(Br)c2)(c2cc(Br)c(O)c(Br)c2)c2ccccc21,7.4 µM (active)
2,CCOCn1c(-c2ccc(Cl)cc2)c(C#N)c(Br)c1C(F)(F)F,2.12 µM (active)
3,CCCSP(=S)(OCC)Oc1ccc(SC)cc1 (configuration not stated),1.52 µM (active)
4,Oc1c(Br)cc(Br)cc1Br,10.3 µM (active)
5,O=C(NC(=O)c1c(F)cccc1F)Nc1cc(Cl)c(OC(F)(F)C(F)C(F)(F)F)cc1Cl (configuration not stated),19.5 µM (active)
6,Oc1cc(Cl)c(Cl)cc1Cl,40.8 µM (active)
7,O=C(O)COc1cc(Cl)c(Cl)cc1Cl,45.6 µM (active)
8,CCCCCCCCCCCCc1cccc(S(=O)(=O)O)c1,22.2 µM (active)
9,CCCCCCCCCCCCOS(=O)(=O)O,37.2 µM (active) and 56.4 µM (active)
10,CCOP(=S)(OCC)O/N=C(\C#N)c1ccccc1,20.6 µM (active)
11,Nc1ccc(N)cc1,20.3 µM (active)

# Test system: not listed separately
# Experiment: CCTE_Padilla_ZF_Score.Craniofacial: CCTE's 144 Hour Post-fertilization zebrafish Assay Score for Craniofacial Malformation, Padilla Lab (AID 2284405)
# Procedure, shortened: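 Wild-type zebrafish embryos (with chorions), one per well in 10% Hanks', were dosed at 6–8 hpf in sealed plates and kept at 26C. They were rinsed at 5 dpf. At 6 dpf two blinded assessors scored craniofacial malformations by brightfield stereomicroscopy.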
row,SMILES,outcome
1,CC(F)(F)CC(F)(F)F,inactive
2,COC(F)(C(F)(F)C(F)(F)F)C(F)(C(F)(F)F)C(F)(F)F (configuration not stated),inactive
3,O=S(=O)(F)C(F)(F)C(F)(F)C(F)(F)C(F)(F)F,inactive
4,C=CCOC(F)(C(F)(F)F)C(F)(F)F,inactive

# Test system: not listed separately
# Experiment: CCTE_Padilla_ZF_Score.Edema: CCTE's 144 Hour Post-fertilization zebrafish Assay Score for Edema Malformation, Padilla Lab (AID 2284406)
# Procedure, shortened: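 Wild-type zebrafish embryos, one per well in Hanks' solution, dosed at 6-8 hpf, sealed and reared at 26C on a 14:10 h cycle; rinsed on 5 dpf. At 6 dpf, blinded assessors scored edema by stereomicroscopy.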
row,SMILES,outcome
1,CC(F)(F)CC(F)(F)F,inactive
2,COC(F)(C(F)(F)C(F)(F)F)C(F)(C(F)(F)F)C(F)(F)F (configuration not stated),inactive
3,O=S(=O)(F)C(F)(F)C(F)(F)C(F)(F)C(F)(F)F,inactive
4,C=CCOC(F)(C(F)(F)F)C(F)(F)F,inactive

# Test system: not listed separately
# Experiment: CCTE_Padilla_ZF_Score.Spine: CCTE's 144 Hour Post-fertilization zebrafish Assay Score for Spine Malformation, Padilla Lab (AID 2284407)
# Procedure, shortened: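 Wild-type zebrafish embryos, one per well in Hanks' solution, dosed at 6–8 hpf in sealed plates at 26C, 14:10 h light:dark; rinsed at 5 dpf. Two blinded assessors scored spinal defects by stereomicroscopy at 6 dpf; fitted versus DMSO.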
row,SMILES,outcome
1,CC(F)(F)CC(F)(F)F,inactive
2,COC(F)(C(F)(F)C(F)(F)F)C(F)(C(F)(F)F)C(F)(F)F (configuration not stated),inactive
3,O=S(=O)(F)C(F)(F)C(F)(F)C(F)(F)C(F)(F)F,inactive
4,C=CCOC(F)(C(F)(F)F)C(F)(F)F,inactive

# Test system: not listed separately
# Experiment: CCTE_Padilla_ZF_Score.Swim_bladder: CCTE's 144 Hour Post-fertilization zebrafish Assay Score for Swim Bladder Malformation, Padilla Lab (AID 2284408)
# Procedure: CCTE_Padilla_ZF_Phenotype_Score is a whole embryo, multiplexed assay using zebrafish ova exposed for 144 hours post fertilization on a 96-well plate.CCTE_Padilla_ZF_Score.Swim_bladder is one of one assay component(s) measured or calculated from the CCTE_Padilla_ZF_Phenotype_Score assay. It is designed to make measurements of zebrafish development as detected with brightfield microscopy of developing zebrafish embryos.Data from the assay component CCTE_Padilla_ZF_Score.Swim_bladder was analyzed into 1 assay endpoints. This assay endpoint, CCTE_Padilla_ZF_Score.Swim_bladder, was analyzed in the positive analysis fitting direction relative to DMSO as the negative control and baseline of activity. Using a type of viability reporter, gain-of-signal activity can be used to understand changes in developmentals as they relate to the whole embryo. To generalize the intended target to other relatable targets, this assay endpoint is annotated to the zebrafish development intended target family, where the subfamily is swim bladder morphogenesis.
# Zebrafish husbandry: Wild type adult zebrafish (Danio rerio; undefined outbred stock obtained from Aquatic Research Organisms, Hampton, NH, 03842) were housed in an AAALAC-approved animal facility at 28C with a 14:10 h light: dark cycle (lights on at 08:30 h). Adult fish (2-3 females per male; density = 15-20 adults per tank) were kept in one of several 9-liter (L) flow-through colony tanks (Aquaneering Inc., San Diego, CA). All adults in a colony tank were placed in a 2 L (static) breeding tank (Aquatic Habitats, Apopka, FL) one hour prior to light onset. Typically, adults from two to three colony tanks were mated on the same day. Two hours after light onset the adults were returned to the colony tank. All embryos were gathered from each breeder tank, pooled, and placed in a 28C water bath for 2 h, followed by two washes with 0.06% bleach (v/v) in 10% Hanks' Balanced Salt Solution (13.7 mM NaCl 0.54 mM KCl, 25 uM Na2HPO4, 130 uM CaCl2 100 um MgSO4 and 420 um NaHCO3,), hereafter referred to as Hanks' solution, for 5 min in order to remove any residual bacteria or fungi. Immediately following washing, the embryos were examined, and healthy embryos were separated from dead or unfertilized eggs and moved into fresh Hanks'. Chemical exposures: Zebrafish embryos were exposed in 96-well plates. Between 6- and 8-hours post fertilization (hpf), healthy embryos (with chorions) were transferred, one embryo per well, into 96 well (0.5 mL) microtiter plates (Cell Culture-Treated, Flat-Bottom Microplate 96 well [Corning Costar, Kennebunk, ME; Cat 09-761-145]) filled with 200 uL of Hanks' solution. A random number generator was used to assign the order in which the rows of embryos were plated in 96 well plates each week. […]
row,SMILES,outcome
1,CC(F)(F)CC(F)(F)F,inactive
2,COC(F)(C(F)(F)C(F)(F)F)C(F)(C(F)(F)F)C(F)(F)F (configuration not stated),inactive
3,O=S(=O)(F)C(F)(F)C(F)(F)C(F)(F)C(F)(F)F,inactive
4,C=CCOC(F)(C(F)(F)F)C(F)(F)F,inactive
